The panel holds about 83,000 compounds, 20% with a hit somewhere; the sample as a whole holds those more often.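 Each cell line was grown in a 96-well plate and treated with one concentration of compound for 48 hours. Values below 10 were considered active.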
Assays:
Experiment in all cases: NCI-60 one-dose screen, 48 h (100 = growth as untreated, 0 = no growth, -100 = all killed)
Conditions in all cases: 10 µM unless noted
NCI-H23 lung = tested on: NCI-H23 lung
NCI-H226 lung = tested on: NCI-H226 lung
NCI-H322M lung = tested on: NCI-H322M lung
HOP-62 NSCLC = tested on: HOP-62 NSCLC
NCI-H460 lung = tested on: NCI-H460 lung
HOP-92 NSCLC = tested on: HOP-92 NSCLC
NCI-H522 lung = tested on: NCI-H522 lung
A549/ATCC NSCLC = tested on: A549/ATCC NSCLC
786-0 renal = tested on: 786-0 renal
COLO 205 colon = tested on: COLO 205 colon
DU-145 prostate = tested on: DU-145 prostate
K-562 leukemia = tested on: K-562 leukemia
MALME-3M melanoma = tested on: MALME-3M melanoma
MDA-MB-231 breast = tested on: MDA-MB-231 breast
RXF 393 renal = tested on: RXF 393 renal
SF-268 CNS = tested on: SF-268 CNS
SF-295 CNS = tested on: SF-295 CNS
SF-539 CNS = tested on: SF-539 CNS
UACC-257 melanoma = tested on: UACC-257 melanoma
M14 melanoma = tested on: M14 melanoma

Measured: growth

C=C(C)COc1ccc(C(C)(C)C)cc1
inactive: NCI-H23 lung 108% | NCI-H226 lung 95.8% | NCI-H322M lung 102% | HOP-62 NSCLC 91.2% | NCI-H460 lung 104% | HOP-92 NSCLC 99.3% | NCI-H522 lung 90.8% | A549/ATCC NSCLC 91.2% | 786-0 renal 101% | COLO 205 colon 104% | DU-145 prostate 107% | K-562 leukemia 106% | MALME-3M melanoma 116% | MDA-MB-231 breast 102% | RXF 393 renal 99.5% | SF-268 CNS 99.8% | SF-295 CNS 101% | SF-539 CNS 102% | UACC-257 melanoma 82.6% | M14 melanoma 102%

CC(CCC#N)(CCC#N)C(=O)c1ccccc1
inactive: NCI-H23 lung 109% | NCI-H226 lung 107% | NCI-H322M lung 112% | HOP-62 NSCLC 107% | NCI-H460 lung 104% | HOP-92 NSCLC 61% | NCI-H522 lung 88.1% | A549/ATCC NSCLC 97.1% | 786-0 renal 110% | COLO 205 colon 117% | DU-145 prostate 106% | K-562 leukemia 104% | MALME-3M melanoma 114% | MDA-MB-231 breast 109% | RXF 393 renal 98.6% | SF-268 CNS 112% | SF-295 CNS 113% | SF-539 CNS 115% | UACC-257 melanoma 106% | M14 melanoma 115%

CC(=O)/C(C)=N\OC(=O)Nc1ccccc1
inactive: NCI-H23 lung 93.8% | NCI-H226 lung 104% | NCI-H322M lung 101% | HOP-62 NSCLC 94.8% | NCI-H460 lung 107% | HOP-92 NSCLC 92.9% | NCI-H522 lung 98.3% | A549/ATCC NSCLC 103% | 786-0 renal 100% | COLO 205 colon 96.4% | DU-145 prostate 104% | K-562 leukemia 98.4% | MALME-3M melanoma 104% | MDA-MB-231 breast 99.3% | RXF 393 renal 125% | SF-268 CNS 101% | SF-295 CNS 101% | SF-539 CNS 95.3% | UACC-257 melanoma 98.7% | M14 melanoma 101%

C1Cc2onc(-c3noc4c3CCC4)c2C1
inactive: NCI-H23 lung 105% | NCI-H226 lung 120% | NCI-H322M lung 103% | HOP-62 NSCLC 103% | NCI-H460 lung 137% | HOP-92 NSCLC 108% | NCI-H522 lung 96.5% | A549/ATCC NSCLC 104% | 786-0 renal 106% | COLO 205 colon 115% | DU-145 prostate 115% | K-562 leukemia 109% | MALME-3M melanoma 108% | MDA-MB-231 breast 116% | RXF 393 renal 134% | SF-268 CNS 110% | SF-295 CNS 104% | SF-539 CNS 108% | UACC-257 melanoma 110% | M14 melanoma 110%

O=C(Nc1c(Cl)cc(Cl)cc1Cl)ON=C1CCCCC1
inactive: NCI-H23 lung 104% | NCI-H226 lung 99.4% | NCI-H322M lung 106% | HOP-62 NSCLC 100% | NCI-H460 lung 111% | HOP-92 NSCLC 132% | NCI-H522 lung 95.2% | A549/ATCC NSCLC 99.2% | 786-0 renal 99.8% | COLO 205 colon 126% | DU-145 prostate 94.9% | K-562 leukemia 105% | MALME-3M melanoma 101% | MDA-MB-231 breast 101% | RXF 393 renal 116% | SF-268 CNS 91.7% | SF-295 CNS 102% | SF-539 CNS 97.4% | UACC-257 melanoma 102% | M14 melanoma 111%

C=C(OC(C)=O)c1ccccc1
inactive: NCI-H23 lung 97.1% | NCI-H226 lung 107% | NCI-H322M lung 113% | HOP-62 NSCLC 85.5% | NCI-H460 lung 102% | HOP-92 NSCLC 87.5% | NCI-H522 lung 88.5% | A549/ATCC NSCLC 86.7% | 786-0 renal 104% | COLO 205 colon 109% | DU-145 prostate 113% | K-562 leukemia 83% | MALME-3M melanoma 108% | MDA-MB-231 breast 103% | RXF 393 renal 113% | SF-268 CNS 102% | SF-295 CNS 105% | SF-539 CNS 108% | UACC-257 melanoma 83.7% | M14 melanoma 97.3%

ClCC(Cl)C1CCC(Cl)C(Cl)C1 (stereo not given)
inactive: NCI-H23 lung 105% | NCI-H226 lung 119% | NCI-H322M lung 107% | HOP-62 NSCLC 111% | NCI-H460 lung 107% | HOP-92 NSCLC 105% | NCI-H522 lung 102% | A549/ATCC NSCLC 98.2% | 786-0 renal 96.8% | COLO 205 colon 109% | DU-145 prostate 102% | K-562 leukemia 105% | MALME-3M melanoma 99.5% | MDA-MB-231 breast 113% | RXF 393 renal 125% | SF-268 CNS 98.1% | SF-295 CNS 95.9% | SF-539 CNS 96.6% | UACC-257 melanoma 101% | M14 melanoma 101%

N#CC1(O)CCCCC1
inactive: NCI-H23 lung 114% | NCI-H226 lung 100% | NCI-H322M lung 97.8% | HOP-62 NSCLC 95.2% | NCI-H460 lung 107% | HOP-92 NSCLC 96.5% | NCI-H522 lung 88.6% | A549/ATCC NSCLC 92.1% | 786-0 renal 105% | COLO 205 colon 109% | DU-145 prostate 103% | K-562 leukemia 102% | MALME-3M melanoma 104% | MDA-MB-231 breast 118% | RXF 393 renal 110% | SF-268 CNS 98.5% | SF-295 CNS 103% | SF-539 CNS 105% | UACC-257 melanoma 90.2% | M14 melanoma 95.7%

Oc1ccc(N=Cc2ccc(OCc3ccccc3)cc2)cc1
inactive: NCI-H23 lung 95.5% | NCI-H226 lung 102% | NCI-H322M lung 93.8% | HOP-62 NSCLC 109% | NCI-H460 lung 104% | HOP-92 NSCLC 97.5% | NCI-H522 lung 90.8% | A549/ATCC NSCLC 112% | 786-0 renal 99.4% | COLO 205 colon 103% | DU-145 prostate 108% | K-562 leukemia 120% | MALME-3M melanoma 93.5% | MDA-MB-231 breast 92.5% | RXF 393 renal 99.2% | SF-268 CNS 103% | SF-295 CNS 92% | SF-539 CNS 105% | UACC-257 melanoma 118% | M14 melanoma 104%

Cc1ccc(S(=O)(=O)CCCl)cc1
inactive: NCI-H23 lung 102% | NCI-H226 lung 108% | NCI-H322M lung 128% | HOP-62 NSCLC 112% | NCI-H460 lung 105% | HOP-92 NSCLC 76.1% | NCI-H522 lung 113% | A549/ATCC NSCLC 89.5% | 786-0 renal 108% | COLO 205 colon 120% | DU-145 prostate 112% | K-562 leukemia 95.6% | MALME-3M melanoma 117% | MDA-MB-231 breast 117% | RXF 393 renal 100% | SF-268 CNS 93.8% | SF-295 CNS 111% | SF-539 CNS 100% | UACC-257 melanoma 100% | M14 melanoma 104%

COC(=O)C1(CC(C)=O)NC(=S)NC(=O)C1C#N (stereo not given)
inactive: NCI-H23 lung 99.5% | NCI-H226 lung 108% | NCI-H322M lung 108% | HOP-62 NSCLC 104% | NCI-H460 lung 134% | HOP-92 NSCLC 102% | NCI-H522 lung 98.6% | A549/ATCC NSCLC 106% | 786-0 renal 105% | COLO 205 colon 117% | DU-145 prostate 125% | K-562 leukemia 104% | MALME-3M melanoma 103% | MDA-MB-231 breast 104% | RXF 393 renal 107% | SF-268 CNS 117% | SF-295 CNS 96.8% | SF-539 CNS 103% | UACC-257 melanoma 118% | M14 melanoma 110%

COc1nc2ccccc2s1
inactive: NCI-H23 lung 94.7% | NCI-H226 lung 97.3% | NCI-H322M lung 111% | HOP-62 NSCLC 114% | NCI-H460 lung 99.4% | HOP-92 NSCLC 99.2% | NCI-H522 lung 96.3% | A549/ATCC NSCLC 96.8% | 786-0 renal 104% | COLO 205 colon 93.1% | DU-145 prostate 110% | K-562 leukemia 102% | MALME-3M melanoma 111% | MDA-MB-231 breast 115% | RXF 393 renal 118% | SF-268 CNS 101% | SF-295 CNS 113% | SF-539 CNS 90.7% | UACC-257 melanoma 84.8% | M14 melanoma 93.5%

C=CCS(C)(=O)=O
inactive: NCI-H23 lung 106% | NCI-H226 lung 96.7% | NCI-H322M lung 102% | HOP-62 NSCLC 87.3% | NCI-H460 lung 105% | HOP-92 NSCLC 99.4% | NCI-H522 lung 92.8% | A549/ATCC NSCLC 92.9% | 786-0 renal 99.4% | COLO 205 colon 96.5% | DU-145 prostate 108% | K-562 leukemia 103% | MALME-3M melanoma 121% | MDA-MB-231 breast 97.9% | RXF 393 renal 98% | SF-268 CNS 103% | SF-295 CNS 93.8% | SF-539 CNS 96.3% | UACC-257 melanoma 89.5% | M14 melanoma 95.8%

O=C(O)Cc1cccc2ccccc12
inactive: NCI-H23 lung 121% | NCI-H226 lung 117% | NCI-H322M lung 105% | HOP-62 NSCLC 106% | NCI-H460 lung 109% | HOP-92 NSCLC 103% | NCI-H522 lung 95.7% | A549/ATCC NSCLC 99.8% | 786-0 renal 111% | COLO 205 colon 113% | DU-145 prostate 115% | K-562 leukemia 96.4% | MALME-3M melanoma 116% | MDA-MB-231 breast 123% | RXF 393 renal 117% | SF-268 CNS 109% | SF-295 CNS 110% | SF-539 CNS 108% | UACC-257 melanoma 90.4% | M14 melanoma 103%

COc1ccc(C(=O)/C(=N/Nc2ccccc2)c2ccc(OC)cc2)cc1
inactive: NCI-H23 lung 89% | NCI-H226 lung 94.2% | NCI-H322M lung 103% | HOP-62 NSCLC 102% | NCI-H460 lung 94.1% | HOP-92 NSCLC 82.1% | NCI-H522 lung 79.3% | A549/ATCC NSCLC 85.4% | 786-0 renal 94.2% | COLO 205 colon 99.9% | DU-145 prostate 115% | K-562 leukemia 92.8% | MALME-3M melanoma 109% | MDA-MB-231 breast 82.7% | RXF 393 renal 92.4% | SF-268 CNS 101% | SF-295 CNS 101% | SF-539 CNS 95.9% | UACC-257 melanoma 111% | M14 melanoma 102%

CC(=O)O[C@H]1CC[C@]2(C)C3=C(C(=O)C[C@H]2C1(C)C)[C@]1(C)CC[C@H]([C@H](C)CCC(=O)O)[C@@]1(C)CC3=O
inactive: NCI-H23 lung 98.3% | NCI-H226 lung 107% | NCI-H322M lung 105% | HOP-62 NSCLC 95.4% | NCI-H460 lung 89.8% | HOP-92 NSCLC 107% | NCI-H522 lung 81.8% | A549/ATCC NSCLC 101% | 786-0 renal 107% | COLO 205 colon 103% | DU-145 prostate 108% | K-562 leukemia 86.8% | MALME-3M melanoma 98.1% | MDA-MB-231 breast 107% | RXF 393 renal 110% | SF-268 CNS 111% | SF-295 CNS 96.4% | SF-539 CNS 96.2% | UACC-257 melanoma 113% | M14 melanoma 99.3%
